Source: PubChem BioAssay AID1159580 (chemical genetic matrix, 2015)
The campaign covered roughly 5,500 compounds. About 2,000 (36%) were called active. Another 18% or so got no clear call; they are omitted. This is one part of the list. A number with no mark means an inactive call. No stated cut-off is given here; in the data, active means normalized growth mostly below about 0.91 (no sharp cut-off); inconclusive means no clear call, values can overlap the other calls; inactive means mostly above about 0.92.

Assay: chemical genetic growth profiling, strain panel (AID 1159580);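 further: tested at 20 µM; growth read once vehicle control cultures reached saturation at 30 °C; 1 = growth at the plate median or of vehicle wells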
Details: S. cerevisiae deletion strains, growth OD
[1] = locus YER002W, strain NOP16, stronger effect = lower value
[2] = locus YNL175C, strain NOP13, stronger effect = lower value
[3] = locus YNL197C, strain WHI3, stronger effect = lower value
[4] = locus YNL224C, strain SQS1, stronger effect = lower value
[5] = locus YOR083W, strain WHI5 (second series), stronger effect = lower value

`O=[N+]([O-])c1cccc2c(Br)[nH]nc12` showed a normalized growth (locus YAL021C, strain ccr4, stronger effect = lower value) of 0.955, a normalized growth (locus YAL026C, strain drs2, stronger effect = lower value) of 0.993 and a normalized growth (locus YAL030W, strain snc1, stronger effect = lower value) of 0.984. The normalized growth (locus YBL061C, strain skt5, stronger effect = lower value) was 0.982, the normalized growth (locus YBR009C, strain hhf1, stronger effect = lower value) was 1.01 and the normalized growth (locus YBR023C, strain chs3, stronger effect = lower value) was 0.992. For the same compound, the normalized growth (locus YBR171W, strain sec66, stronger effect = lower value) was 0.972, the normalized growth (locus YBR231C, strain swc5, stronger effect = lower value) was 0.997 and the normalized growth (locus YBR279W, strain paf1, stronger effect = lower value) was 0.992. For the same compound, the normalized growth (locus YCL011C, strain gbp2, stronger effect = lower value) was 0.976, the normalized growth (locus YCL016C, strain dcc1, stronger effect = lower value) was 0.996 and the normalized growth (locus YCL061C, strain MRC1, stronger effect = lower value) was 0.983. The normalized growth (locus YCL069W, strain vba3, stronger effect = lower value) was 0.972, the normalized growth (locus YCR088W, strain abp1, stronger effect = lower value) was 0.986 and the normalized growth (locus YDL005C, strain med2, stronger effect = lower value) was 0.977. It also gave a normalized growth (locus YDL040C, strain nat1, stronger effect = lower value) of 0.99, a normalized growth (locus YDR001C, strain nth1, stronger effect = lower value) of 0.984 and a normalized growth (locus YDR069C, strain doa4, stronger effect = lower value) of 0.965. For the same compound, the normalized growth (locus YDR137W, strain rgp1, stronger effect = lower value) was 0.942, the normalized growth (locus YDR150W, strain NUM1, stronger effect = lower value) was 0.961 and the normalized growth (locus YDR159W, strain sac3, stronger effect = lower value) was 1.07. It also gave a normalized growth (locus YDR195W, strain ref2) of 1.09, a normalized growth (locus YDR297W, strain sur2, stronger effect = lower value) of 0.977 and a normalized growth (locus YDR334W, strain swr1, stronger effect = lower value) of 0.956. For the same compound, the normalized growth (locus YDR335W, strain msn5, stronger effect = lower value) was 0.975, the normalized growth (locus YDR392W, strain spt3, stronger effect = lower value) was 0.852 and the normalized growth (locus YEL003W, strain gim4, stronger effect = lower value) was 0.978. For the same compound, the normalized growth (locus YEL037C, strain rad23, stronger effect = lower value) was 0.99, the normalized growth (locus YEL061C, strain CIN8 (second series), stronger effect = lower value) was 0.987 and the normalized growth [1] was 0.975. It also gave a normalized growth (locus YER015W, strain faa2, stronger effect = lower value) of 0.973, a normalized growth (locus YER016W, strain bim1, stronger effect = lower value) of 0.998 and a normalized growth (locus YER111C, strain swi4, stronger effect = lower value) of 0.998. It also gave a normalized growth (locus YER155C, strain BEM2 (second series), stronger effect = lower value) of 0.948, a normalized growth (locus YFR010W, strain ubp6, stronger effect = lower value) of 0.972 and a normalized growth (locus YGL167C, strain pmr1, stronger effect = lower value) of 0.99. For the same compound, the normalized growth (locus YGL173C, strain kem1, stronger effect = lower value) was 0.983, the normalized growth (locus YGL227W, strain vid30, stronger effect = lower value) was 0.993 and the normalized growth (locus YGL240W, strain doc1, stronger effect = lower value) was 0.996. For the same compound, the normalized growth (locus YGL253W, strain hxk2, stronger effect = lower value) was 0.988, the normalized growth (locus YHR013C, strain ard1, stronger effect = lower value) was 1.03 and the normalized growth (locus YHR027C, strain rpn1, stronger effect = lower value) was 0.974. The normalized growth (locus YHR030C, strain SLT2, stronger effect = lower value) was 0.933, the normalized growth (locus YHR079C, strain IRE1, stronger effect = lower value) was 0.937 and the normalized growth (locus YHR142W, strain chs7, stronger effect = lower value) was 0.901. For the same compound, the normalized growth (locus YJL092W, strain hpr5, stronger effect = lower value) was 0.969, the normalized growth (locus YJL095W, strain BCK1 (second series), stronger effect = lower value) was 0.977 and the normalized growth (locus YJL095W, strain BCK1, stronger effect = lower value) was 0.911. It also gave a normalized growth (locus YJL115W, strain asf1, stronger effect = lower value) of 0.985, a normalized growth (locus YJL129C, strain trk1, stronger effect = lower value) of 0.988 and a normalized growth (locus YJL154C, strain vps35, stronger effect = lower value) of 0.983. For the same compound, the normalized growth (locus YJL164C, strain tpk1, stronger effect = lower value) was 0.932, the normalized growth (locus YJL166W, strain qcr8, stronger effect = lower value) was 0.952 and the normalized growth (locus YJL187C, strain SWE1, stronger effect = lower value) was 0.98. It also gave a normalized growth (locus YJR066W, strain TOR1, stronger effect = lower value) of 0.882, a normalized growth (locus YKL160W, strain elf1, stronger effect = lower value) of 0.916 and a normalized growth (locus YKR026C, strain gcn3, stronger effect = lower value) of 0.988. For the same compound, the normalized growth (locus YKR091W, strain srl3, stronger effect = lower value) was 0.976, the normalized growth (locus YLL001W, strain dnm1, stronger effect = lower value) was 0.977 and the normalized growth (locus YLL026W, stronger effect = lower value) was 0.98. It also gave a normalized growth (locus YLL041C, strain sdh2, stronger effect = lower value) of 0.976, a normalized growth (locus YLR027C, strain aat2, stronger effect = lower value) of 0.972 and a normalized growth (locus YLR113W, strain HOG1, stronger effect = lower value) of 1.04. It also gave a normalized growth (locus YLR221C, strain rsa3, stronger effect = lower value) of 0.937, a normalized growth (locus YLR258W, strain gsy2, stronger effect = lower value) of 0.994 and a normalized growth (locus YLR262C, strain YPT6 (second series), stronger effect = lower value) of 0.986. The normalized growth (locus YLR320W, strain mms22, stronger effect = lower value) was 0.99, the normalized growth (locus YLR342W, strain FKS1, stronger effect = lower value) was 0.987 and the normalized growth (locus YLR357W, strain rsc2, stronger effect = lower value) was 1.02. The normalized growth (locus YLR370C, strain arc18, stronger effect = lower value) was 0.986, the normalized growth (locus YLR384C, strain iki3, stronger effect = lower value) was 0.987 and the normalized growth (locus YML120C, strain ndi1, stronger effect = lower value) was 0.94. It also gave a normalized growth (locus YMR058W, strain fet3, stronger effect = lower value) of 0.942, a normalized growth (locus YMR125W, strain sto1, stronger effect = lower value) of 1.01 and a normalized growth (locus YMR129W, stronger effect = lower value) of 0.99. It also gave a normalized growth (locus YMR205C, strain PFK2, stronger effect = lower value) of 1.05, a normalized growth (locus YMR231W, strain pep5, stronger effect = lower value) of 0.994 and a normalized growth (locus YNL071W, strain lat1, stronger effect = lower value) of 0.982. The normalized growth [2] was 0.972, the normalized growth (locus YNL183C, strain NPR1, stronger effect = lower value) was 0.873 and the normalized growth [3] was 1.01. The normalized growth (locus YNL209W, strain ssb2, stronger effect = lower value) was 0.973, the normalized growth [4] was 0.982 and the normalized growth (locus YNL248C, strain rpa49, stronger effect = lower value) was 0.871 (active). The normalized growth (locus YNL322C, strain KRE1 (second series), stronger effect = lower value) was 0.994, the normalized growth (locus YNR049C, strain mso1, stronger effect = lower value) was 0.977 and the normalized growth (locus YOR001W, strain rrp6, stronger effect = lower value) was 0.928. For the same compound, the normalized growth (locus YOR070C, strain gyp1, stronger effect = lower value) was 0.984, the normalized growth (locus YOR080W, strain dia2, stronger effect = lower value) was 0.987 and the normalized growth [5] was 0.991. The normalized growth (locus YOR083W, strain WHI5, stronger effect = lower value) was 0.881 (active), the normalized growth (locus YOR106W, strain vam3, stronger effect = lower value) was 0.863 (active) and the normalized growth (locus YOR231W, strain MKK1, stronger effect = lower value) was 0.929. It also gave a normalized growth (locus YOR265W, strain rbl2, stronger effect = lower value) of 0.982, a normalized growth (locus YOR270C, strain vph1, stronger effect = lower value) of 0.804 and a normalized growth (locus YOR290C, strain snf2, stronger effect = lower value) of 0.919. For the same compound, the normalized growth (locus YPL051W, strain arl3, stronger effect = lower value) was 0.899 (active), the normalized growth (locus YPL078C, strain atp4, stronger effect = lower value) was 0.874 (active) and the normalized growth (locus YPL106C, strain sse1, stronger effect = lower value) was 0.979. It also gave a normalized growth (locus YPL240C, strain hsp82, stronger effect = lower value) of 0.979 and a normalized growth (locus YPL256C, strain CLN2, stronger effect = lower value) of 0.97.
`NS(=O)(=O)c1cccc2c1c([N+](=O)[O-])cc1nc(O)c(O)nc12` gave a normalized growth (locus YAL013W, strain DEP1, stronger effect = lower value) of 1, a normalized growth (locus YAL040C, strain CLN3, stronger effect = lower value) of 1.08 and a normalized growth (locus YCL061C, strain MRC1 (second series), stronger effect = lower value) of 0.998. For the same compound, the normalized growth (locus YDR363W, strain ESC2, stronger effect = lower value) was 1.01, the normalized growth [1] was 0.999 and the normalized growth (locus YGR078C, strain PAC10, stronger effect = lower value) was 0.995. The normalized growth (locus YMR307W, strain GAS1, stronger effect = lower value) was 0.997, the normalized growth [2] was 0.989 and the normalized growth [3] was 1.01. The normalized growth [4] was 1, the normalized growth (locus YNL322C, strain KRE1, stronger effect = lower value) was 0.998 and the normalized growth [5] was 1.01. The normalized growth (locus YPL055C, strain LGE1, stronger effect = lower value) was 1.
